The structures appear in SMILES notation. Compounds without any hit were thinned out: in the full panel of roughly 83,000, 20% have a hit.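 Activity criterion: percent growth below 10, measured after cells in 96-well plates were exposed to a single compound concentration for 48 hours.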 Unmarked numbers belong to inactive results. Activity calls are given as the source filed them.

What all share (test): NCI-60 one-dose screen, 48 h (100 = growth as untreated, 0 = no growth, -100 = all killed)
For one assay, the system named is SR leukemia. The conditions noted are these: 10 µM unless noted.
For a further assay, the system named is RPMI-8226 leukemia. The conditions noted are these: 10 µM unless noted.
Another assay deals with OVCAR-8 ovarian. Particulars: 10 µM unless noted.
The subject of a further assay is OVCAR-5 ovarian. The conditions noted are these: 10 µM unless noted.
The test system of the next assay is OVCAR-4 ovarian. The conditions noted are these: 10 µM unless noted.
A further assay deals with SK-OV-3 ovarian. The conditions noted are these: 10 µM unless noted.
The next assay deals with IGROV1 ovarian. The conditions noted are these: 10 µM unless noted.
The next assay deals with OVCAR-3 ovarian. The conditions noted are these: 10 µM unless noted.
The test system of the next assay is NCI/ADR-RES ovarian. The conditions noted are these: 10 µM unless noted.
The next assay has as its system T-47D breast. The conditions noted are these: 10 µM unless noted.
A further assay concerns BT-549 breast. The conditions noted are these: 10 µM unless noted.
Another assay has as its system MDA-MB-435 melanoma. Particulars: 10 µM unless noted.
Another assay relates to MCF7 breast. The conditions noted are these: 10 µM unless noted.
A further assay concerns HCT-116 colon. Particulars: 10 µM unless noted.
The next assay deals with KM12 colon. Particulars: 10 µM unless noted.
Another assay concerns SW-620 colon. The conditions noted are these: 10 µM unless noted.
For another assay, the system named is HCC-2998 colon. Particulars: 10 µM unless noted.
In the next assay the test system is HS 578T breast. Particulars: 10 µM.

For `c1ccc(C2=Nc3ccccc3SC2)cc1`, the growth in the assay with SR leukemia was 107%; in the assay on RPMI-8226 leukemia it was 93.8%; in the assay with OVCAR-8 ovarian it was 101%; in the assay with OVCAR-5 ovarian, 98.6%; in the assay with OVCAR-4 ovarian it was 91.5%; in the assay on SK-OV-3 ovarian, 110%. In addition, the growth in the assay with IGROV1 ovarian was 88.6%; in the assay with OVCAR-3 ovarian, 99.4%; in the assay on NCI/ADR-RES ovarian, 113%; in the assay with T-47D breast, 100%; in the assay on BT-549 breast, 107%; in the assay with MDA-MB-435 melanoma, 105%. Further, the growth was 86.4% in the assay with MCF7 breast, 96.7% with HCT-116 colon and 97.5% in the assay with KM12 colon.
On to `Oc1ccc(Cl)cc1-c1cc(-c2ccccc2Cl)[nH]n1`, for which the growth in the assay on SR leukemia was 41.9%; in the assay with RPMI-8226 leukemia, 42.3%; with OVCAR-8 ovarian, 71.1%; in the assay on OVCAR-5 ovarian it was 87.9%; in the assay with OVCAR-4 ovarian it was 13.3%; in the assay with SK-OV-3 ovarian, 76.9%. The growth in the assay on IGROV1 ovarian was 34.2%; with OVCAR-3 ovarian, 21.2%; in the assay on T-47D breast it was 11.1%; with BT-549 breast it was 76.2%; in the assay with MDA-MB-435 melanoma, 48.1%; in the assay with SW-620 colon, 74.7%. Besides, the growth with MCF7 breast was 9.57% (active); with HCT-116 colon, 55.8%; in the assay with HCC-2998 colon, 31.1%; in the assay with KM12 colon, 19.7%.
As to `CC(=O)c1ccc(-n2c(-c3cc(-c4ccsc4)n[nH]3)n[nH]c2=S)cc1`, the growth with SR leukemia was 94%; in the assay on RPMI-8226 leukemia, 101%; in the assay with OVCAR-8 ovarian it was 98.9%; with OVCAR-5 ovarian, 97.8%; in the assay with OVCAR-4 ovarian, 105%; in the assay with SK-OV-3 ovarian, 104%. For the same compound, the growth is 107% in the assay with IGROV1 ovarian; 113% in the assay with OVCAR-3 ovarian; 103% with T-47D breast; 95.3% in the assay on BT-549 breast; 106% with MDA-MB-435 melanoma; 94% in the assay with SW-620 colon. The growth in the assay on MCF7 breast is 90.4%; in the assay on HCT-116 colon, 98.1%; in the assay on HCC-2998 colon, 99%.
With `COc1ccc(C2=NN(C=O)C(c3ccc(OS(=O)(=O)c4ccc(C)cc4)c(OC)c3)C2)cc1` (stereo not drawn), the growth with SR leukemia is 23.5%; in the assay on RPMI-8226 leukemia, 40.3%; in the assay on OVCAR-8 ovarian it was 59.6%; in the assay on OVCAR-5 ovarian it was 89.9%; with OVCAR-4 ovarian it was 40.5%; with SK-OV-3 ovarian, 84.3%. Further, the growth in the assay with IGROV1 ovarian is 79.1%; with OVCAR-3 ovarian, 60.8%; in the assay on HS 578T breast, 60.1%; with BT-549 breast, 46.4%; with MDA-MB-435 melanoma it was 14.1%; with SW-620 colon it was 48.3%. The growth in the assay on MCF7 breast is 40.2%; in the assay with HCT-116 colon it was 45.8%; with HCC-2998 colon, 74.1%; with KM12 colon, 54.5%.
Turning to `O=C1OCC2=C1C(c1ccc(Cl)c(Cl)c1)c1cc3c(cc1N2CCO)CCC3` (stereo not drawn), the growth in the assay with SR leukemia was 33.7%; with RPMI-8226 leukemia, 22%; in the assay with OVCAR-8 ovarian, 23.5%; in the assay with OVCAR-5 ovarian it was 35.3%; in the assay with OVCAR-4 ovarian, 50%; in the assay with SK-OV-3 ovarian, 38.6%. Besides, the growth is 30.1% in the assay with IGROV1 ovarian; -42% (active) with OVCAR-3 ovarian; 5.2% (active) with HS 578T breast; 63.3% with T-47D breast; 44.8% in the assay on BT-549 breast; -38.6% (active) in the assay with MDA-MB-435 melanoma. The growth in the assay with SW-620 colon is 24.5%; in the assay with MCF7 breast, 20.4%; in the assay on KM12 colon it was 9.04% (active).
Take `Cc1nc2c(-c3cnc(N)nc3)nc(N3CCOCC3)nc2n1C(C)C`: the growth was 7% (active) in the assay on SR leukemia; 12.8% in the assay on RPMI-8226 leukemia; -8.95% (active) in the assay on OVCAR-8 ovarian; 7.67% (active) in the assay with OVCAR-5 ovarian; -3.01% (active) with OVCAR-4 ovarian; -39.7% (active) in the assay on SK-OV-3 ovarian. Besides, the growth with IGROV1 ovarian was -24.7% (active); with OVCAR-3 ovarian it was 10%; with NCI/ADR-RES ovarian, -5.49% (active); in the assay with T-47D breast, -18% (active); with BT-549 breast, -3.32% (active); in the assay on MDA-MB-435 melanoma it was 4.17% (active). Further, the growth in the assay with SW-620 colon is 11.3%; with MCF7 breast it was 9.9% (active); in the assay on HCT-116 colon, 17.2%; in the assay with KM12 colon, 5.78% (active).
`CCNS(=O)(=O)c1ccc(C)cc1`: the growth with SR leukemia was 122%; in the assay with RPMI-8226 leukemia, 99.1%; with OVCAR-8 ovarian, 100%; in the assay with OVCAR-5 ovarian, 97.2%; with OVCAR-4 ovarian, 103%; in the assay with SK-OV-3 ovarian, 112%. The growth in the assay with IGROV1 ovarian is 98.3%; in the assay on OVCAR-3 ovarian it was 111%; in the assay with NCI/ADR-RES ovarian, 108%; in the assay on BT-549 breast, 114%; in the assay with MDA-MB-435 melanoma, 111%; with SW-620 colon, 107%. Also, the growth with MCF7 breast was 94.9%; in the assay with HCT-116 colon, 113%; with HCC-2998 colon, 106%; in the assay on KM12 colon, 108%.
As for `COS(=O)(=O)CCN(CCOS(C)(=O)=O)S(C)(=O)=O`, the growth was 95.5% in the assay on SR leukemia; 99.8% in the assay on RPMI-8226 leukemia; 94.9% with OVCAR-8 ovarian; 101% in the assay with OVCAR-5 ovarian; 107% in the assay with OVCAR-4 ovarian; 104% with SK-OV-3 ovarian. In addition, the growth with IGROV1 ovarian was 105%; in the assay with OVCAR-3 ovarian, 105%; in the assay on NCI/ADR-RES ovarian it was 105%; with T-47D breast, 98%; with BT-549 breast, 97.5%; in the assay with MDA-MB-435 melanoma, 108%. Besides, the growth is 107% in the assay on SW-620 colon; 96% with MCF7 breast; 100% in the assay with HCT-116 colon; 98% in the assay with HCC-2998 colon; 105% with KM12 colon.
On to `CCCCCCCCCCCCCC[N+](C)(C)CCCCCCCCCCCCCC`, for which the growth in the assay with SR leukemia is 35.7%; in the assay on RPMI-8226 leukemia, 12.6%; in the assay with OVCAR-8 ovarian, 49.6%; in the assay on OVCAR-5 ovarian, 79.9%; with OVCAR-4 ovarian, 62%; in the assay with SK-OV-3 ovarian it was 85.5%. For the same compound, the growth with IGROV1 ovarian was 9.59% (active); in the assay with OVCAR-3 ovarian it was 87.5%; with NCI/ADR-RES ovarian it was 104%; in the assay with T-47D breast it was 57.5%; in the assay on BT-549 breast, 92.3%; in the assay with MDA-MB-435 melanoma, 39.4%. Besides, the growth with SW-620 colon was 76%; with HCT-116 colon it was 51.4%; in the assay on HCC-2998 colon it was 62.1%; with KM12 colon, 76.2%.
For `Nc1nc(N)c2c(n1)NC(c1sc(Cl)nc1Cl)CC(c1ccccc1)=N2` (stereo not drawn), the growth was 19.9% in the assay with SR leukemia; 45.3% with RPMI-8226 leukemia; 60.7% in the assay on OVCAR-8 ovarian; 76.7% in the assay on OVCAR-5 ovarian; 94% with OVCAR-4 ovarian; 74% with SK-OV-3 ovarian. Moreover, the growth in the assay with IGROV1 ovarian is 50.5%; with OVCAR-3 ovarian, 40.4%; in the assay with HS 578T breast it was 48.1%; in the assay with BT-549 breast it was 44.5%; with MDA-MB-435 melanoma, 2.29% (active); in the assay with SW-620 colon, 19.3%. Further, the growth is 31.3% with MCF7 breast, 21.4% in the assay on HCT-116 colon, 74.3% in the assay with HCC-2998 colon and 47.9% with KM12 colon.
